Measurements taken from PubChem BioAssay (EPA / NIEHS).
Records with an inconclusive call do not appear. Active and inactive are the calls of the source. How the source made its calls, unless noted: active means hit-call score of the fitted dose curve at least 0.9, where 1 is the maximum; inactive means score below 0.9.

Columns and labels:
[1] = ATG_TAL_CIS: Attagene CIS-FACTORIAL HepG2 Assay for human TAL Basal Promoter (AID 2282966); settings: HepG2 Attagene cis-factorial TAL promoter reporter; actives raise or lower the signal;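 further: background control endpoint measuring basal TAL promoter reporter mRNA not a specific factor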
How it was run: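 HepG2 cells were transiently transfected with promoter-driven multiplexed reporter units and dosed for 24 h. Reporter mRNA was measured by RT-PCR with capillary electrophoresis fluorescence; bidirectional fits used DMSO as baseline, serving as a background control.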

[2] = ATG_TGFb_CIS: Attagene CIS-FACTORIAL HepG2 Assay for human Transforming Growth Factor (TGF) (AID 2282967); settings: HepG2 Attagene CIS TGFb reporter, mRNA transcription; actives raise or lower the signal
How it was run: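 After a 24-hour incubation with compound, transfected HepG2 cells were lysed for RNA; reporter cDNA was amplified, fluorescently end-labeled and separated by CE. DMSO served as baseline for bidirectional fits.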

[3] = ATG_VDRE_CIS: Attagene CIS-FACTORIAL HepG2 Assay for human Vitamin D Receptor Element (VDRE) (AID 2282968); settings: HepG2 VDRE cis-reporter transcription, actives raise or lower the signal
How it was run: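 In transiently transfected HepG2 liver cells, gain or loss of reporter mRNA after 24 h exposure is scored relative to DMSO, using fluorescence detection by capillary electrophoresis of RT-PCR products.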

[4] = molecular target: Nuclear receptor subfamily 1 group I member 3 (Homo sapiens) (UniProt Q14994); experiment: ATG_CAR_TRANS: Attagene TRANS-FACTORIAL HepG2 Assay for human Constitutive Androstane Receptor (CAR) (AID 2282969; active means hit-call score of the fitted dose curve at least 0.9, where 1 is the maximum;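 further: activators raise reporter mRNA above DMSO so AC50 marks induction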); settings: HepG2 Attagene TRANS-FACTORIAL CAR reporter
How it was run: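 Readout is reporter mRNA induction, quantified by fluorescent primer extension and capillary electrophoresis after RT-PCR. Cells were HepG2 transiently carrying chimeric NR-Gal4 constructs with GAL4-UAS reporters, treated for 24 h; activity scored upward from DMSO.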

[5] = molecular target: Estrogen receptor (Homo sapiens) (UniProt P03372); experiment: ATG_ERa_TRANS: Attagene TRANS-FACTORIAL HepG2 Assay for human Estrogen Receptor alpha (ERa) (AID 2282970; active means hit-call score of the fitted dose curve at least 0.9, where 1 is the maximum); settings: HepG2 Attagene TRANS ERa GAL4 reporter, mRNA
How it was run: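 HepG2 cells transiently transfected with multiplexed GAL4-UAS reporter units; ERa activity read via exogenous chimeric NR-Gal4 protein. After 24 hour compound exposure, reporter mRNA measured by RT-PCR with 6-FAM labelling and capillary electrophoresis; gain-of-signal fitted relative to DMSO.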

[6] = molecular target: X-box-binding protein 1 (Homo sapiens) (UniProt P17861); experiment: ATG_Xbp1_CIS: Attagene CIS-FACTORIAL HepG2 Assay for human X-box Binding Protein 1 (XBP1) (AID 2282972); settings: HepG2 XBP1 cis-element reporter, Attagene multiplex; actives raise or lower the signal
How it was run: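 HepG2 cells transiently transfected with cis-regulated multiple reporter transcription units; endogenous transcription factor activity measured 24 hours after chemical dosing. Reporter mRNA quantified by RT-PCR, 6-FAM primer extension, HpaI digestion and capillary electrophoresis; bidirectional fitting versus DMSO.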

[7] = ATG_M_19_TRANS: Attagene TRANS-FACTORIAL HepG2 Assay for M19 Transcription Factor (Internal Marker) (AID 2282974; active means hit-call score of the fitted dose curve at least 0.9, where 1 is the maximum); settings: HepG2 Attagene TRANS-FACTORIAL M19 internal marker reporter
How it was run: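 Measured here: internal-marker reporter transcript from HepG2 cells transfected with MRTUs, harvested at 24 h. cDNA PCR products were 6-FAM labelled by primer extension, cut with HpaI for 2 h at 37 C, and resolved by CE.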

[8] = ATG_GAL4_TRANS: Attagene TRANS-FACTORIAL HepG2 Assay for GAL4 (Internal Marker) (AID 2282976; active means hit-call score of the fitted dose curve at least 0.9, where 1 is the maximum); settings: HepG2 Attagene TRANS GAL4 internal marker reporter
How it was run: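 HepG2 cells transiently transfected with multiplexed GAL4-UAS reporter constructs were dosed for 24 h. Reporter mRNA was measured by RT-PCR, 6-FAM primer extension, HpaI digestion and capillary electrophoresis, and gain of signal was fitted relative to DMSO.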

[9] = molecular target: Steroid hormone receptor ERR1 (Homo sapiens) (UniProt P11474); experiment: ATG_ERRa_TRANS: Attagene TRANS-FACTORIAL HepG2 Assay for human Estrogen-Related Receptor alpha (ERRa) (AID 2282971; active means hit-call score of the fitted dose curve at least 0.9, where 1 is the maximum); settings: HepG2 Attagene TRANS reporter, ERRa transactivation
How it was run: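 HepG2 cells transiently transfected with multiplexed GAL4-UAS reporter units reading chimeric ERRa-Gal4 activity; 24 h compound exposure. Reporter mRNA measured by RT-PCR, 6-FAM labelling, HpaI digest and capillary electrophoresis; gain of signal fitted versus DMSO baseline.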

Measured: AC50

Sequence of Estrogen receptor (Homo sapiens) (P03372 whole entry, looked up, the tested form may be a part): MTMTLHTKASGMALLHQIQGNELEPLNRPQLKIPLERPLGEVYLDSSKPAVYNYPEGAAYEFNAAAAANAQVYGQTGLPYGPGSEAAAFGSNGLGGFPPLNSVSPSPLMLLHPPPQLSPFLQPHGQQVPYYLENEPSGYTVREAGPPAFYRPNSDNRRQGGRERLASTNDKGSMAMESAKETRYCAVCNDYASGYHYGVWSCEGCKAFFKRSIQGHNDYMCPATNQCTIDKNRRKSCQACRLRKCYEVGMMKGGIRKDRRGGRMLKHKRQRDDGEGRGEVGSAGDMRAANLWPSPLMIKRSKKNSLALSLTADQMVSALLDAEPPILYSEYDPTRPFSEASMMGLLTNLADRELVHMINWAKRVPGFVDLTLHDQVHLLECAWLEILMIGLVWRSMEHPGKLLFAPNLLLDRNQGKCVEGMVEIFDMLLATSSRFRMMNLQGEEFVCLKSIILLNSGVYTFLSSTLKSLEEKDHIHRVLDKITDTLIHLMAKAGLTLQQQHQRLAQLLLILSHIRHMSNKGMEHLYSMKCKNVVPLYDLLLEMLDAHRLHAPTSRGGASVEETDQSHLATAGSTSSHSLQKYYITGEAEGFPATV
Sequence of Nuclear receptor subfamily 1 group I member 3 (Homo sapiens) (Q14994 whole entry, looked up, the tested form may be a part): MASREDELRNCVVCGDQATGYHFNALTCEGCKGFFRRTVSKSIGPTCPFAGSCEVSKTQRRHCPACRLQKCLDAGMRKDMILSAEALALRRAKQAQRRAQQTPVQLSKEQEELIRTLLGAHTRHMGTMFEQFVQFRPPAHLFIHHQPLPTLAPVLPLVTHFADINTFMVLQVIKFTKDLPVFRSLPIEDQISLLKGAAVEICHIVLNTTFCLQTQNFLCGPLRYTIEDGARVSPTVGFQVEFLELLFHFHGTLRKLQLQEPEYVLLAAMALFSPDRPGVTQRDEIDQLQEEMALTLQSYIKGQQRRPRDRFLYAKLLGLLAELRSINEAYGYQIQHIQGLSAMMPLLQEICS
Sequence of Steroid hormone receptor ERR1 (Homo sapiens) (P11474 whole entry, looked up, the tested form may be a part): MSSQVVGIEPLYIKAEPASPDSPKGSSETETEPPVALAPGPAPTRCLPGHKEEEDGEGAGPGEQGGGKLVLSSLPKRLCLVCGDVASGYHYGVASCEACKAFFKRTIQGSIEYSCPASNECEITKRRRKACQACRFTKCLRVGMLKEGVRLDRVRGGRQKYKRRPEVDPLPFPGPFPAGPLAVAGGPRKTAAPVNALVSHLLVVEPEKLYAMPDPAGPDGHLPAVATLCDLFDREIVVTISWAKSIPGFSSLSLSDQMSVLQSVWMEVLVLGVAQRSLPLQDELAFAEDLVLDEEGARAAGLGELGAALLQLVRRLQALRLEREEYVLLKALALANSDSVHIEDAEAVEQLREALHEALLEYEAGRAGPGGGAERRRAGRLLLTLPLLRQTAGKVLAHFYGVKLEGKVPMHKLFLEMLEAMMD
Sequence of X-box-binding protein 1 (Homo sapiens) (P17861 whole entry, looked up): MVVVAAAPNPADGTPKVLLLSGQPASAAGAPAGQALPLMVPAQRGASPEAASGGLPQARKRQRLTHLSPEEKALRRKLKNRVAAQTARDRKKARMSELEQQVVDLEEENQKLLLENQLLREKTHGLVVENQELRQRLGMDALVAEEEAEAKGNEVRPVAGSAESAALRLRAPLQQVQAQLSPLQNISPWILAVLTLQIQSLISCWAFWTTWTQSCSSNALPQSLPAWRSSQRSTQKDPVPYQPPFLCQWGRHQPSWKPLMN

CCCCC1C(=O)N(c2ccccc2)N(c2ccccc2)C1=O
inactive: [1] | [2] | [3] | [4] | [5] | [6] | [7] | [8]

CCC[Si](OC)(OC)OC
inactive: [1] | [2] | [3] | [5] | [9] | [6] | [7]

Cc1ccc(S(=O)(=O)N=C=O)cc1
inactive: [1] | [2] | [3] | [5] | [9] | [6] | [8]

c1ccc(-c2nc3ccccc3[nH]2)cc1
inactive: [1] | [2] | [3] | [5] | [6] | [8]

CCCCNS(=O)(=O)c1ccccc1
inactive: [1] | [2] | [3] | [5] | [6] | [7]

CCC1(C)C(=O)N(Cl)C(=O)N1Cl (stereo not given)
active: [3] 32.4 µM | [6] 47.1 µM
inactive: [1] | [2] | [4] | [5] | [7] | [8]

CC1=C(O)C(=O)C(C)O1 (stereo not given)
inactive: [1] | [2] | [4] | [5] | [6] | [8]

CCCCOC(=O)CCC(C)=O
inactive: [1] | [2] | [3] | [4] | [5] | [6] | [7]

O=C(O)C1CCC(C(=O)O)CC1 (stereo not given)
inactive: [1] | [2] | [3] | [5] | [6]

CCCCC(CC)COS(=O)(=O)O (stereo not given)
inactive: [1] | [2] | [3] | [5] | [9] | [6] | [7]

CC1(C)CC(O)CC(C)(C)N1[O]
inactive: [1] | [2] | [3] | [6]

CC(C)(c1ccccc1)c1ccc(Nc2ccc(C(C)(C)c3ccccc3)cc2)cc1
inactive: [1] | [2] | [4] | [5] | [6] | [7]

CC(=O)c1ccc(S(=O)(=O)NC(=O)NC2CCCCC2)cc1
inactive: [1] | [2] | [3] | [6] | [7]

CC(C)(CO)C(O)C(=O)NCCCO (stereo not given)
inactive: [1] | [2] | [3] | [6]

Cc1c(C(=O)c2c[nH]n(C)c2=O)ccc(S(C)(=O)=O)c1C1=NOCC1
inactive: [1] | [3] | [6] | [7]

CC(C)(O)Cc1ccccc1
inactive: [1] | [2] | [3] | [5] | [9] | [6]

CCCCCCCOC(=O)c1ccc(O)cc1
inactive: [1] | [2] | [3] | [4] | [8]
active: [5] 8.4 µM | [6] 45.1 µM

CCOB(OCC)OCC
inactive: [1] | [2] | [3] | [6] | [7]

CCCCCCOC(=O)CCCCC(=O)OCCCCCC
inactive: [1] | [2] | [3] | [5] | [9] | [6] | [8]

COCC(=O)O
inactive: [1] | [2] | [3] | [5] | [6]
